# High-throughput results deposited in PubChem BioAssay by National Center for Advancing Translational Sciences (NCATS).
# Hits are enriched below; roughly 3.6% of the tested compounds scored in any of these assays.
# TGFb inhibitor: TGF-b pathway inhibition; HepG2 CAGA-GFP TGF-b/SMAD3 reporter, GFP fluorescence, 18 h; TGF-beta stimulated, 500 pg/mL final; Potency, µM (highest dose often 46.1 µM), most hits filed as inhibitors; 410,000 compounds, 1.2% hits; AID 588855; note: nearly all actives have a fitted effect of over 65% in size
#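 HEPG2 CAGA-GFP cells (1000/well, DMEM with 1% FBS) were pre-incubated 2 h at 37 degrees C, given compound by pin tool, then stimulated with TGF-beta at 500 pg/mL final for 18 h before per-cell GFP fluorescence imaging.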
# Nrf2 ARE act: Nrf2 pathway activation. 410,000 compounds, 0.31% hits. AID 624171. AREc32 ARE-luciferase reporter (MCF7-derived line), luminescence, 24 h. Potency, µM (highest dose often 46.1 µM), hits mostly activators; note: nearly all actives have a fitted effect of over 65% in size
#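 Nrf2 activation is followed as ARE-luciferase induction in the AREc32 line after one day of compound treatment; luminescence is read with Steady-Glo.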
# Nrf2 block: inhibitors of Nrf2 signaling | A549 ARE-Fluc reporter, luciferase luminescence, 18-24 h | Potency, µM (doses to about 46 µM), actives largely listed as inhibitors | 360,000 compounds, 2.1% hits | AID 504444; note: nearly all actives have a fitted effect of over 60% in size
#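 In this cell-based qHTS, ARE-driven firefly luciferase in A549 cells reports Nrf2 activity; the luminescent signal after BugLite lysis is the measured value, with a prior CellTiter-Fluor read for cell health.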
# HepG2 viability: HepG2 cytotoxicity, counter-screen for TGF-b inhibitors; 410,000 compounds, 0.76% hits; HepG2 CAGA-GFP viability, ATP luminescence, 18 h; Potency, µM (series often up to 46.1 µM), hits mostly cytotoxic
#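 CellTiter-Glo luminescence gave cytotoxicity after 18 hours at 37 degrees C. The cells were HepG2 CAGA-GFP in 1% FBS DMEM, stimulated with 500 pg/mL TGF-beta after compound addition. %Activity was normalised to no-cell wells (complete cell-killing) and DMSO (no toxicity), and curves were fitted and classified.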
# A549 tox: counter-screen for Nrf2 inhibitors: cytotoxicity in A549 cells; A549 ARE-Fluc cells, CellTiter-Fluor viability, 18-24 h; Potency, µM (top dose mostly 46 µM), most hits filed as inhibitors; 390,000 compounds, 0.16% hits; AID 504648
#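 A549 ARE_Fluc cells in 5% FBS OPTI-MEM were exposed to compounds in concentration-response for 18-24 h at 37 deg C. Viability was read by CellTiter-Fluor fluorescence (Ex 405/Em 525) after 30 min, before the luciferase read.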
# Numbers stand for hits; . = inactive; ? = inconclusive; / = not tested or not shown; [ ] = another dose, or the depositor's remark. Calls come from the whole dose curve; as a rule, active = well fitted curve in the direction sought with a large enough effect; inconclusive = small, poorly fitted or top-dose-only effect, or another doubt; inactive = no such curve, though single readings can be large; an effect the other way counts as inactive or inconclusive.
SMILES,TGFb inhibitor,Nrf2 ARE act,Nrf2 block,HepG2 viability,A549 tox
N=c1ccn(Cc2ccc(Cl)c(Cl)c2)cc1,.,.,/,.,?
Nc1nc(-c2ccccc2)c(N=Nc2ccccc2Cl)s1,?,.,.,.,?
CCNc1ccc(S(=O)(=O)N2CCOCC2)cc1NCC(=O)Nc1cccc(Br)c1,?,.,/,.,/
COc1cc(C(C(=O)NC2CCCC2)N(Cc2ccco2)C(=O)c2snc(C(N)=O)c2N)cc(OC)c1OC (configuration not stated),.,.,.,.,.
Cc1nnc(N/N=C/c2ccccc2O)n1N,?,.,.,.,.
CCc1cccc(CC)c1NC(=S)NCCc1c(C)[nH]c2ccc(C)cc12,13µM,.,16µM,.,.
COc1ccc(Cn2c(SCc3ccc(C(=O)NC4CCCC4)cc3)nc3ccncc32)cc1,?,.,16µM,.,.
Cc1sc(NC(=O)CCCCC(=O)Nc2sc(C)c(C)c2C(=O)O)c(C(=O)O)c1C,.,.,.,.,.
COc1cccc(C(=O)Nc2cccc(C(=O)NCC(C)C)c2)c1,.,.,.,.,.
Cc1nc(N/N=C/c2ccccn2)sc1C,?,.,?,.,?
COc1ccc(OCC(=O)Nc2nnc(S(=O)(=O)N3CCCCCC3)s2)cc1,.,.,?,.,.
COc1ccc(NC(=S)NC(NC(=O)c2cccc3ccccc23)C(Cl)(Cl)Cl)c([N+](=O)[O-])c1 (configuration not stated),?,.,26µM,.,?
O=C(c1ccc(COc2ccc(Cl)cc2)o1)N1N=C(C(F)F)CC1(O)C(F)F (configuration not stated),22µM,.,?,.,.
O=C(NCCN1C(=O)S/C(=C\c2ccc(Cl)c([N+](=O)[O-])c2)C1=O)C1=COCCO1,17.8µM,?,.,22.4µM,.
CCOC(=O)C1=C(C)NC(=O)NC1c1ccc([N+](=O)[O-])o1 (configuration not stated),.,.,.,.,.
CC1(C)CC(=O)C(C2C3=C(CC(C)(C)CC3=O)Oc3c(Br)cc(Br)cc32)=C(O)C1 (configuration not stated),.,.,23µM,.,?
Cc1[nH]c(-c2ccc(F)cc2)cc1C(=O)N1CCN(c2cccc(Cl)c2)CC1,25µM,.,?,.,.
CC(=O)c1ccc(OCC(O)CN2CCN(S(=O)(=O)c3c(C)c(C)cc(C)c3C)CC2)cc1 (configuration not stated),?,.,25.9µM,.,?
CCOc1cc(/C=C/c2cc(C(F)(F)F)[nH]c(=O)n2)ccc1O,?,.[9.22 µM],21µM,.,?
Cc1[nH]n(-c2ccccc2)c(=O)c1/C=N\NC(=O)C1COc2ccccc2O1 (configuration not stated),.,.,16µM,.,.
Nc1ccc(-c2nc3ccccc3s2)cn1,.,.,?,.,.
Cc1cccc(OCC(=O)Nc2ccc(-c3nc4ccccc4o3)cc2)c1C,.,.,21µM,.,.
COc1ccc(C)cc1NC(=O)CN1CCN(C/C=C/c2ccccc2)CC1,.,.,.,.,/
CS(=O)(=O)N1CCc2cc(C(=O)Nc3ccc(Cl)c(C(F)(F)F)c3)ccc21,?,.,21µM,.,.
CC1(C)C=Cc2c(c3c(c4c(=O)c(-c5ccc(O)cc5)coc24)OC(C)(C)CC3)O1,14µM,.,?,.,.
SMILES,TGFb inhibitor,Nrf2 ARE act,Nrf2 block,HepG2 viability,A549 tox
Cc1ccc(C)c(/C=C/C(=O)c2ccccc(=O)c2O)c1,?,?,23µM,.,?
Cc1ccc(NC(=O)c2ccc(S(=O)(=O)N3CCCCCC3)cc2)nc1,.,.,?,.,.
CCc1ccc(NC(=O)C2=CC(c3ccc(OC)c(OC)c3)=NS(=O)(=O)N2C)cc1,?,.,23.1µM,.,.
CCOc1ccccc1N(C)S(=O)(=O)c1ccc2c(c1)CCN2C(=O)CCC(=O)O,.,.,.,.,.
CC1CC(C)CN(c2nc(NCc3ccco3)nc(N)c2[N+](=O)[O-])C1 (configuration not stated),.,.,23µM,.,.
Cc1noc2ncnc(NCc3cccc(Cl)c3)c12,.,.,?,.,.
Cc1ccc(S(=O)(=O)N2CCCC2C(=O)Nc2nc3c(s2)CCCC3)cc1 (configuration not stated),.,.,.,.,.
O=C(c1ccccc1F)N1CCN(c2ccc([N+](=O)[O-])c3cccnc23)CC1,.,.,.,.,.
O=C(c1ccccc1)c1ccc(OCCCN2CCCC2)cc1,.,.,.,15.8µM,.
NC(=O)c1ccccc1NC(=O)CCCc1ccccc1,.,.,.,.,.
C[C@H](CO)N1C[C@H](C)[C@H](CN(C)Cc2ccncc2)Oc2ccc(NC(=O)Nc3ccc(C(F)(F)F)cc3)cc2CC1=O,13µM,.,.,.,.
